PubChem BioAssay AID449762 (Southern Research Specialized Biocontainment Screening …, 2010)
Among all 330,000 compounds or so, about 1,900 (0.58%) were called active. Roughly 4% stayed inconclusive and do not appear here. These entries were drawn from the full list. Potency and affinity values are given separately. A number with no mark means an inactive call. No stated cut-off is given here; in the data, inconclusive means inhibition above about 70% without an active follow-up result; inactive means below that.

Test: M. tuberculosis growth inhibition, HTS (AID 449762);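 further: bacterial growth assessed after seven days of incubation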
Conditions: M. tuberculosis H37Rv growth inhibition, 7H9 media; at 25 µM; active compounds read high

SMILES	inhibition [%]
CC1CCN(C(=O)c2ncn(Cc3ccccc3)c2C(=O)N2CCC(C)CC2)CC1	5.23
COc1ccccc1NC(=O)c1ccc(S(=O)(=O)N(C)C)cc1	-13.6
COc1ccccc1OCCNC(=O)c1ccc(S(=O)(=O)N(C)C)cc1	-2.93
CC(C)CC(=O)NC(=S)Nc1ccccc1F	-4.61
O=C(Nc1ccnc(-c2ccncc2)n1)c1ccc(Cl)cc1	11.3
CN(CCOc1ccc(Cl)cc1)C(=O)CN1C(=O)NC2(CCCCC2)C1=O	-0.72
COc1ccc(OC)c(NC(=O)C2CCN(Cc3cnn(-c4ccccc4)c3-n3cccc3)CC2)c1	61.3
COc1ccc(NC(=O)C2CCN(Cc3cnn(-c4ccccc4)c3-n3cccc3)CC2)cc1OC	-3.38
c1ccc(Nc2nc(N3CCCC3)nc(N3CCCC3)n2)cc1	17.2
c1ccc(Nc2nc(N3CCCCC3)nc(N3CCCCC3)n2)cc1	4.61
O=C(CSc1nc2ccccc2o1)N1CCOCC1	-2.89
Cc1c(NC(=O)C(c2ccccc2)c2ccccc2)cccc1C(=O)O	0.47
O=C(NC1CCCC1)C(c1ccc(F)cc1)N(Cc1ccc(F)cc1)C(=O)CCl (configuration not stated)	0.54
CCOC(=O)c1c(CC(C)C)csc1NC(C)=O	-1.62
CCOC(=O)c1c(CC(C)C)csc1NC(=O)C(C)C	1.18
Cc1cccc(NC(=O)c2ccc(S(=O)(=O)N3CCCCC3C)cc2)n1 (configuration not stated)	8.6
O=c1[nH]c2ccccc2nc1/C=C(\O)C1CC1	-0.58
O=C(C1CCN(S(=O)(=O)c2cccc3cccnc23)CC1)N1CCN(C2CCCC2)CC1	-2.61
CC(NCc1ccc(N(C)C)cc1)C1CC2CCC1C2 (configuration not stated)	0.02
c1cc(CNC2C3CC4CC(C3)CC2C4)ccn1 (configuration not stated)	10.3
CNC(=O)c1ccc(NC(=O)Nc2ccccc2)cc1	-1.42
Cc1occc1-c1nnc(SCC(=O)NCCc2ccccc2)n1Cc1ccccc1	1.99
Cc1occc1-c1nnc(SCC(=O)Nc2ccccn2)o1	36.7
CC(C)(C)c1ccc(-c2nnc(SCC(=O)NC3CCS(=O)(=O)C3)n2N)cc1 (configuration not stated)	1.59

SMILES	inhibition [%]
COc1cc(CC(=O)OCC(=O)Nc2ccc3c(c2)OCO3)cc(OC)c1OC	0.09
COc1ccc(C2=NOC(Cn3nc(C(=O)O)cc3-c3ccccc3)C2)cc1 (configuration not stated)	-10.9
O=C(Cn1ccc2ccccc2c1=O)NCCC(=O)N1CCN(c2ccccc2)CC1	2.9
O=C(CSc1nc(=O)n(CCCN2CCOCC2)c2c1CCCC2)Nc1ccc(F)cc1	-5.62
Cc1cccc(C)c1NC(=O)N1CCCCCCC1	-5.98
C#CCOCCOCCOCCNc1nc(N2CCN(C(=O)CCCCCCCCCCNC(=O)[C@H](CCCCN)n3cc(CCO)nn3)CC2)nc(N2CCN(C(=O)CCCCCCCCCCNC(=O)[C@H](CCCCN)n3cc(CCCC(=O)O)nn3)CC2)n1	24.8
C#CCOCCOCCOCCNc1nc(N2CCN(C(=O)CCCCCCCCCCNC(=O)[C@H](CCCCN)n3cc(CCCC(=O)O)nn3)CC2)nc(N2CCN(C(=O)CCCCCCCCCCNC(=O)[C@H](CCCCN)n3cc(CCCC(=O)O)nn3)CC2)n1	-1.93
CC(C)CNC(=O)COC(=O)C1c2ccccc2Oc2ccccc21	9.4
N#CCC(=O)Nc1ccc(C(=O)OCC(=O)c2ccc3c(c2)OCCO3)cc1	-4.26
CCC(C(=O)Nc1ccc(OC)c(Cl)c1)c1ccccc1 (configuration not stated)	-3.28
O=C(CSc1ccc(-c2cccnc2)nn1)Nc1ccc(Br)cc1	-0.4
Cc1nonc1OCCNCCNc1ccc([N+](=O)[O-])cc1Cl	10.9
COc1ccc(NC(=O)CN2CCN(CC(=O)Nc3ccc4c(c3)OCO4)CC2)cc1	-4.59
COc1ccccc1NC(=O)CN1CCN(CC(=O)Nc2ccc(OC)c(OC)c2)CC1	-1.32
CCOC(=O)c1c(C=O)c2ccccc2n1Cc1ccccc1F	0.55
N#CC1=C(N)Oc2n[nH]c(-c3cccs3)c2C1c1ccccc1C(=O)O (configuration not stated)	-1.81
CCN(CC)C(=O)CC(c1ccc(OC)cc1)c1c(O)cc(OC)cc1OC (configuration not stated)	-3.84
CCN(C(=O)COC(=O)c1[nH]c(=O)[nH]c(=O)c1N)c1ccccc1	-1.59
C(=N\Nc1nc(Nc2ccccc2)nc(Nc2ccccc2)n1)/c1ccncc1	0.63
C(=N\Nc1nc(Nc2ccccc2)nc(Nc2ccccc2)n1)/c1cccnc1	11.1
CC(=O)c1c(O)cc(C)n(-c2ccc(F)cc2)c1=O	-1.89
Cc1ccccc1NC(=S)N1CCCC(c2nc3ccccc3[nH]2)C1 (configuration not stated)	0
Cc1[nH][nH]c(=O)c1N=Nc1ccccc1Cl	-0.87
